This is part of a sample that, as a whole, favours compounds with a hit. Of some 79,000 tested, about 15% had one in any assay. Unmarked numbers belong to inactive results. Calls of active or inactive are those of the source. Rule as the data show it: active = growth inhibition above about 70%; inactive = the rest.
Legend:
[1] = NCI Yeast Anticancer Drug Screen. Data for the rad50 strain (AID 155);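 also: 0% = growth of vehicle-only cultures of the same strain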; details: S. cerevisiae rad50 strain growth inhibition, stronger effect = higher value
Summary of the method: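 A DNA repair-deficient yeast mutant serves as the test organism; compound-induced growth inhibition is calculated against vehicle-treated cells.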

[2] = NCI Yeast Anticancer Drug Screen. Data for the mec2-1 strain (AID 157); details: S. cerevisiae mec2-1 strain, stronger effect = higher value
Summary of the method: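 Readout is yeast growth inhibition, normalised to vehicle-treated controls, in the mec2-1 strain exposed to compound.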

[3] = NCI Yeast Anticancer Drug Screen. Data for the sgs1 mgt1 strain (AID 161);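 also: 0% = growth of cultures given vehicle only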; details: S. cerevisiae sgs1 mgt1 strain, stronger effect = higher value
Summary of the method: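 This yeast growth screen uses a strain with defined DNA-repair lesions; compound-treated growth is compared with vehicle-treated growth.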

[4] = NCI Yeast Anticancer Drug Screen. Data for the cln2 rad14 strain (AID 165);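 also: 0% = growth equal to vehicle treated cultures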; details: S. cerevisiae cln2 rad14 strain, stronger effect = higher value
Summary of the method: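 Relative to vehicle controls, growth inhibition of compound-treated cln2 rad14 yeast was recorded.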

[5] = NCI Yeast Anticancer Drug Screen. Data for the bub3 strain (AID 167); details: S. cerevisiae bub3 mutant strain, stronger effect = higher value
Summary of the method: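 Inhibition values come from growth of compound-treated mutant yeast normalised to vehicle-treated controls.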

[6] = NCI Yeast Anticancer Drug Screen. Data for the mlh1 rad18 strain (AID 175); details: S. cerevisiae mlh1 rad18 strain growth inhibition, stronger effect = higher value
Summary of the method: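 Test agents were incubated with a yeast strain of defined genotype (DNA damage repair defect). Inhibition of growth was derived by comparison with vehicle-exposed cultures.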

[7] = at 5.0 µM (retest, dose inferred, filed as 0.5)
[8] = at 50.0 µM (retest, dose inferred, filed as 5.0)

SMILES	growth inhibition [1, 7]	growth inhibition [1, 8]	growth inhibition ([1]; at 50.0 µM)	growth inhibition [2, 7]	growth inhibition [2, 8]	growth inhibition ([2]; at 50.0 µM)	growth inhibition [3, 7]	growth inhibition [3, 8]	growth inhibition ([3]; at 50.0 µM)	growth inhibition [4, 7]	growth inhibition [4, 8]	growth inhibition ([4]; at 50.0 µM)	growth inhibition [5, 7]	growth inhibition [5, 8]	growth inhibition ([5]; at 50.0 µM)	growth inhibition [6, 7]	growth inhibition [6, 8]	growth inhibition ([6]; at 50.0 µM)
COC1OC(CO)C(O)C(O)[CH]1[Hg][Cl] (centres undefined)	99% (active)	99% (active)	99% (active)	99% (active)	99% (active)	99% (active)	100% (active)	100% (active)	99% (active)	99% (active)	99% (active)	99.2% (active)	99% (active)	99% (active)	98.8% (active)	99% (active)	99% (active)	98.8% (active)
CCCCCCCCN1CCN(CCCCCCCC)C2CCCCC21 (centres undefined) (tested in a mixture with another compound)	12%	95% (active)	67.2%	4%	96% (active)	44.1%	25%	94% (active)	70.2% (active)	8%	71% (active)	56%	20%	99% (active)	71.5% (active)	18%	96% (active)	77% (active)
O=P1(N2CCOCC2)OC(c2ccccc2)=CCN1c1ccccc1 (centres undefined)	3%	4%	-0.15%	-1%	-1%	47.1%	5%	81% (active)	24.6%	-1%	-2%	39%	3%	25%	10.3%	-1%	3%	-3.45%
ClCC[Se](Cl)(Cl)c1ccccc1	33%	75% (active)	42.9%	19%	20%	55.6%	29%	48%	72% (active)	25%	44%	60.5%	6%	46%	53.2%	33%	68%	86.2% (active)
[Hg][c]1ccccc1	99% (active)	94% (active)	99.5% (active)	99% (active)	100% (active)	99.7% (active)	100% (active)	52%	99.5% (active)	99% (active)	27%	98.3% (active)	100% (active)	-2%	99.6% (active)	99% (active)	53%	99.3% (active)
CCN1CCC(O)(c2ccc(Cl)cc2)C(C(=O)c2ccc(Cl)cc2)C1 (centres undefined)	-8%	65%	99% (active)	6%	74% (active)	97.8% (active)	3%	67%	98.8% (active)	-7%	93% (active)	97.2% (active)	18%	80% (active)	98.5% (active)	3%	77% (active)	98.5% (active)
OCC1N2CCC(CC2)C1(O)O (centres undefined)	-2%	5%	-11.8%	2%	-3%	-6.9%	-3%	1%	0.1%	2%	2%	-16.1%	1%	-4%	34.5%	-2%	-4%	-12.7%
CC12CCCCC1C(=O)C2(Cl)Cl (centres undefined)	-1%	11%	11.8%	1%	17%	-2.45%	-1%	48%	43%	-1%	-4%	1.65%	3%	13%	-3.55%	1%	37%	27.4%
CC(C)(C)[Si](OC(=O)N(CCCl)CCCl)(c1ccccc1)c1ccccc1	22%	82% (active)	67.2%	10%	76% (active)	20.8%	13%	82% (active)	79.5% (active)	19%	83% (active)	68.4%	-2%	93% (active)	68.6%	15%	85% (active)	90.3% (active)
CC1=C2C(=CC(C)(C)[C@@H]2O)C(=O)[C@](C)(O)C12CC2	44%	92% (active)	80.6% (active)	12%	96% (active)	89.8% (active)	53%	91% (active)	80.8% (active)	23%	90% (active)	84.8% (active)	12%	39%	7.1%	35%	91% (active)	78.3% (active)
O=[N+]([O-])c1cccc(SC(Cl)(Cl)Cl)c1	8%	97% (active)	99.5% (active)	40%	99% (active)	99.5% (active)	31%	99% (active)	99.1% (active)	-11%	96% (active)	97.1% (active)	-1%	99% (active)	99.2% (active)	45%	99% (active)	99.3% (active)
COC1CC(OC2C(C)OC(OC3C(C)OC(OC4CCC5(C)C(=CCC6(O)C5CC(OC(=O)c5ccc(O)cc5)C5(C)C(O)(C(C)=O)CCC65O)C4)CC3OC)CC2OC)OC(C)C1O (centres undefined) (tested in a mixture with another compound)	1%	68%	45.9%	8%	82% (active)	39.1%	1%	89% (active)	68.7%	-7%	49%	48.6%	6%	74% (active)	60.5%	-3%	83% (active)	55.1%
CCc1cc(C)cc2[n+]1CC=C2	-8%	83% (active)	98% (active)	-5%	95% (active)	96.4% (active)	-5%	98% (active)	98.3% (active)	-1%	92% (active)	98.1% (active)	-2%	87% (active)	98% (active)	-6%	93% (active)	97.8% (active)

— PubChem BioAssay (NCI)
